Values without a mark were called inactive. The rule behind the calls is not given here.
Test system: Aerobactin synthetase IucA (Klebsiella pneumoniae, hypervirulent)
Experiment: biochemical IucA inhibition screen of LOPAC library by absorbance (AID 1346212);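 note: 100% = no compound wells and 0% = no enzyme wells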
Settings: IucA enzyme assay, absorbance (OD) readout; active compounds read low;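 tested at 8 µM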

Going from `O=c1ccc2c(OCCCCc3ccccc3)c3ccoc3cc2o1` to `O=c1cc(N2CCOCC2)oc2c(-c3ccccc3)cccc12`, the remaining activity falls from 123% to 110%.

First: COc1ccc(/C=C/C(=O)Nc2ccccc2C(=O)O)cc1OC
Second: N#C/C(=C\c1ccc(O)c(O)c1)C(=O)Nc1ccccc1
The remaining activity of the first is lower: 92.2% for the first, 103% for the second.

First: O=S(=O)(c1cccc2c(I)cccc12)N1CCCNCC1
Second: CC1(C)C(=O)N(CCN2CCC(C(=O)c3ccc(F)cc3)CC2)c2ccccc21
The remaining activity of the first is lower: 107% for the first, 118% for the second.

Compared with `CC(=O)O[C@H]1Cc2ccccc2N(C(N)=O)c2ccccc21`, `CN1[C@@H]2CC[C@H]1CC(OC(=O)[C@H](CO)c1ccccc1)C2` (some centres not stated) is higher in remaining activity: 85% for the first, 107% for the second.

First: N[C@@H](CS(=O)O)C(=O)O
Second: [N-]=[N+]=Nc1ccc(C(=O)CSC[C@H](NC(=O)CC[C@H](N)C(=O)O)C(=O)NCC(=O)O)cc1
The remaining activity of the first is lower: 115% for the first, 116% for the second.

First: CN1CC(=O)NC1=NC(=O)Nc1cccc(Cl)c1
Second: O=C1Nc2ccc(I)cc2/C1=C/c1cc(Br)c(O)c(Br)c1
The remaining activity of the first is lower: 98.9% for the first, 113% for the second.

First: CCCCCCCCCC[Si](C)(C)CCC(=O)NC(Cc1ccc(C)cc1)c1ccccc1 (configuration not stated)
Second: COc1ccc2c(c1)c(CC(=O)O)c(C)n2Cc1ccc(F)cc1
The remaining activity of the first is higher: 116% for the first, 101% for the second.

First: c1cnc2c(c1)ccc1cccnc12
Second: Oc1ccc(C2CNCc3sccc32)cc1O (configuration not stated)
The remaining activity of the first is higher: 101% for the first, 99.3% for the second.

`N=c1ccn2c(n1)O[C@H]1[C@H](O)[C@@H](CO)O[C@H]12` was tested, and the remaining activity was 95.9%.
